Among the data in PubChem BioAssay (NCI) are growth values, retold here.

This is part of a sample that, as a whole, favours compounds with a hit. Of some 83,000 tested, about 20% had one in any assay.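 48-hour exposure, single concentration, 96-well plates; percent growth endpoint where 0 means no net growth. Active: below 10.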 Values without a mark were called inactive. The source made the active and inactive calls.

Some test systems named below: SR leukemia; RPMI-8226 leukemia; OVCAR-8 ovarian; OVCAR-5 ovarian; OVCAR-4 ovarian; SK-OV-3 ovarian; IGROV1 ovarian; OVCAR-3 ovarian; HS 578T breast; NCI/ADR-RES ovarian; T-47D breast; BT-549 breast; MDA-MB-435 melanoma; SW-620 colon; HCT-116 colon; HCC-2998 colon; KM12 colon; MCF7 breast.
Experiment in all cases: NCI-60 one-dose screen, 48 h (100 = growth as untreated, 0 = no growth, -100 = all killed)
What all share (conditions): 10 µM unless noted

Turning to `Cc1cc(C)c(NC(=O)c2sc3nc4c(cc3c2N)CCCC4)c(C)c1`, the growth with SR leukemia was 7.8% (active); in the experiment on RPMI-8226 leukemia, 55.2%; in the experiment with OVCAR-8 ovarian, 62.3%; in the experiment on OVCAR-5 ovarian, 90.8%; in the experiment on OVCAR-4 ovarian, 60.9%; in the experiment on SK-OV-3 ovarian, 51.3%. The growth was 62.5% with IGROV1 ovarian; 18.1% in the experiment with OVCAR-3 ovarian; 46.2% in the experiment on HS 578T breast; 18.4% with NCI/ADR-RES ovarian; 36.2% in the experiment on T-47D breast; 56.4% with BT-549 breast. In addition, the growth in the experiment with MDA-MB-435 melanoma is -13.6% (active); in the experiment with SW-620 colon it was 30.5%; in the experiment with HCT-116 colon, 29.9%; in the experiment with HCC-2998 colon, 87.6%; with KM12 colon, 34.9%.

For the compound `c1ccc(-c2nc(Nc3ccc(-c4nc5ccccc5[nH]4)cc3)nc(N3CCOCC3)n2)cc1`, the growth in the experiment with SR leukemia is 8.94% (active); in the experiment on RPMI-8226 leukemia it was -22.6% (active); with OVCAR-8 ovarian, -50.4% (active); in the experiment on OVCAR-5 ovarian it was 0.632% (active); in the experiment with OVCAR-4 ovarian, -47.2% (active); in the experiment with SK-OV-3 ovarian, -30.3% (active). In addition, the growth in the experiment on IGROV1 ovarian was -38.1% (active); in the experiment with OVCAR-3 ovarian, -73.4% (active); in the experiment with HS 578T breast, -39.9% (active); in the experiment on NCI/ADR-RES ovarian, -60.8% (active); in the experiment with T-47D breast, -62.3% (active); with BT-549 breast, 33.7%. Moreover, the growth was -81.1% (active) in the experiment on MDA-MB-435 melanoma, -76.2% (active) in the experiment on MCF7 breast, -81.5% (active) in the experiment on HCT-116 colon and -76.6% (active) in the experiment with KM12 colon.

Regarding `c1ccc(C2Cc3ccccc3C2=NC2CCCCC2)cc1` (stereo unspecified), the growth is 91.1% in the experiment with SR leukemia; 100% in the experiment with RPMI-8226 leukemia; 107% in the experiment on OVCAR-8 ovarian; 90.8% in the experiment with OVCAR-5 ovarian; 102% with OVCAR-4 ovarian; 110% with SK-OV-3 ovarian. The growth with IGROV1 ovarian is 112%; in the experiment on OVCAR-3 ovarian it was 121%; in the experiment with HS 578T breast, 113%; in the experiment with NCI/ADR-RES ovarian it was 113%; in the experiment on T-47D breast it was 93.5%; in the experiment with BT-549 breast it was 88.3%. The growth in the experiment on SW-620 colon is 119%; in the experiment with MCF7 breast it was 86.1%; in the experiment with HCT-116 colon, 96.9%; with HCC-2998 colon it was 108%; in the experiment with KM12 colon, 112%.

As to `C=C1C(=O)O[C@H]2[C@H]1CC/C(COC(=O)NCc1c[nH]c3ccccc13)=C\CC[C@@]1(C)O[C@@H]21`, the growth is 4.39% (active) in the experiment on SR leukemia; 4.57% (active) in the experiment on RPMI-8226 leukemia; 39.4% in the experiment on OVCAR-8 ovarian; 86.1% in the experiment with OVCAR-5 ovarian; 58.1% with OVCAR-4 ovarian; 86.5% with SK-OV-3 ovarian. Also, the growth with IGROV1 ovarian was 21.2%; with OVCAR-3 ovarian, 2.08% (active); in the experiment on HS 578T breast, 87.1%; in the experiment with NCI/ADR-RES ovarian, 78.8%; with T-47D breast, 37.8%; in the experiment with BT-549 breast, 50.7%. The growth is 46.9% in the experiment on MDA-MB-435 melanoma, 17.1% in the experiment on MCF7 breast, -12.3% (active) in the experiment with HCT-116 colon and 96.9% in the experiment with KM12 colon.

For the compound `C#CCN=C[C@]12CC[C@@H](C(=C)C)[C@@H]1[C@H]1CC[C@@H]3[C@@]4(C)CCC(=O)C(C)(C)[C@@H]4CC[C@@]3(C)[C@]1(C)CC2`, the growth in the experiment with SR leukemia was 36.5%; in the experiment with RPMI-8226 leukemia, 33%; in the experiment with OVCAR-8 ovarian it was 57.2%; in the experiment with OVCAR-5 ovarian, 115%; in the experiment with OVCAR-4 ovarian, 53.5%; in the experiment on SK-OV-3 ovarian it was 91.8%. Moreover, the growth was -10.9% (active) in the experiment on IGROV1 ovarian; 62.3% in the experiment with OVCAR-3 ovarian; 87.8% with HS 578T breast; 64.2% with NCI/ADR-RES ovarian; 37% in the experiment with T-47D breast; 72.4% in the experiment on MDA-MB-435 melanoma. For the same compound, the growth in the experiment with SW-620 colon was 65.3%; in the experiment with MCF7 breast, 42.5%; in the experiment on HCT-116 colon, 26.8%; in the experiment with HCC-2998 colon it was 78.1%; with KM12 colon, 61%.

With `CCCCN1CCCCn2c1nc1c2c(=O)n(C)c(=O)n1C`, the growth with SR leukemia is 87.6%; in the experiment with RPMI-8226 leukemia it was 103%; in the experiment on OVCAR-8 ovarian it was 95.5%; in the experiment with OVCAR-5 ovarian it was 117%; with OVCAR-4 ovarian, 107%; in the experiment on SK-OV-3 ovarian it was 110%. For the same compound, the growth was 106% in the experiment on IGROV1 ovarian; 102% in the experiment on OVCAR-3 ovarian; 100% in the experiment on HS 578T breast; 99.9% in the experiment with NCI/ADR-RES ovarian; 107% in the experiment with T-47D breast; 108% with BT-549 breast. Further, the growth in the experiment on MDA-MB-435 melanoma is 107%; in the experiment on MCF7 breast, 103%; in the experiment on HCT-116 colon it was 104%; in the experiment on HCC-2998 colon it was 95.9%; with KM12 colon it was 101%.

On to `Cn1cc(-c2csc(-c3cn(CCCN4CCCCC4)c4ccccc34)n2)c2cccnc21`, for which the growth in the experiment on SR leukemia was -50.7% (active); with RPMI-8226 leukemia, -35.9% (active); with OVCAR-8 ovarian it was -68.4% (active); in the experiment with OVCAR-5 ovarian, 92.9%; in the experiment with OVCAR-4 ovarian, -48.2% (active); in the experiment on SK-OV-3 ovarian, 94.7%. For the same compound, the growth was 79.6% with IGROV1 ovarian; -80.9% (active) in the experiment on OVCAR-3 ovarian; 67.5% in the experiment with HS 578T breast; -25% (active) in the experiment on NCI/ADR-RES ovarian; 92.5% in the experiment on T-47D breast; -87.7% (active) in the experiment with MDA-MB-435 melanoma. For the same compound, the growth is -65.3% (active) in the experiment on SW-620 colon; -77.2% (active) with MCF7 breast; -95% (active) with HCT-116 colon; 99% in the experiment with HCC-2998 colon; -62.8% (active) in the experiment with KM12 colon.

Turning to `C=C1CC[C@@H](C(=O)OC)Cc2nc(C)ccc21`, the growth in the experiment with SR leukemia is 95.7%; in the experiment on RPMI-8226 leukemia it was 100%; in the experiment on OVCAR-8 ovarian, 102%; in the experiment on OVCAR-5 ovarian it was 98.4%; in the experiment on OVCAR-4 ovarian it was 103%; in the experiment on SK-OV-3 ovarian, 109%. In addition, the growth is 107% in the experiment on IGROV1 ovarian; 119% in the experiment on OVCAR-3 ovarian; 107% in the experiment with HS 578T breast; 98.5% in the experiment on NCI/ADR-RES ovarian; 99% in the experiment with T-47D breast; 122% in the experiment with BT-549 breast. Further, the growth in the experiment on MDA-MB-435 melanoma was 103%; in the experiment with SW-620 colon, 102%; in the experiment on HCT-116 colon, 110%; in the experiment on HCC-2998 colon, 101%; in the experiment with KM12 colon it was 108%.

On to `OCC12CCCC(CO)(COC1)C2O` (stereo unspecified), for which the growth was 116% with SR leukemia; 103% in the experiment with RPMI-8226 leukemia; 109% in the experiment on OVCAR-8 ovarian; 106% in the experiment with OVCAR-5 ovarian; 104% with OVCAR-4 ovarian; 102% in the experiment on SK-OV-3 ovarian. For the same compound, the growth in the experiment with IGROV1 ovarian is 116%; in the experiment on OVCAR-3 ovarian, 117%; with HS 578T breast, 115%; in the experiment with NCI/ADR-RES ovarian it was 97.3%; with T-47D breast it was 101%; in the experiment on BT-549 breast it was 105%. The growth was 97.1% in the experiment on SW-620 colon; 106% in the experiment on MCF7 breast; 100% in the experiment on HCT-116 colon; 100% with HCC-2998 colon; 107% in the experiment on KM12 colon.
